# Screening data deposited in PubChem BioAssay by National Center for Advancing Translational Sciences (NCATS).
# Hits are enriched below; roughly 14% of the tested compounds scored in any of these assays.
# Pf growth 96h: P. falciparum growth inhibition at 96 hour, primary screen for plastid delayed-death inhibitors. P. falciparum luciferase reporter growth, 96 h. Potency, µM (doses to about 28.7 µM), without a hit: at the top dose activity change, negative = inhibition, most hits filed as inhibitors. 320,000 tested, 6.9% active. AID 504834; note: potency is the fitted concentration of half-maximal effect
#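 Compounds incubated with erythrocytes infected by luciferase-expressing P. falciparum (2% hematocrit, 0.05% parasitemia final) for 96 hours, 37 C in 5% CO2. Growth inhibition scored as decreased luciferase luminescence.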
# LASV entry inh: blocks Lassa virus binding to or entry into cells. Potency, µM (series often up to 37.9 µM), without a hit: at the highest dose activity change, negative = inhibition, hits mostly inhibitors. Lassa virus pseudotype entry inhibition, cell reporter. 300,000 tested, 1.2% active. AID 540256; calls by dose curve; tested in HEK293 cells; note: potency is the fitted concentration of half-maximal effect; nearly all actives have a fitted effect of over 50% in size
# Pf growth 48h: P. falciparum growth inhibition at 48 hours (one generation); P. falciparum luciferase growth in erythrocytes, 48 h; Potency, µM (series often up to 28.7 µM), for the others: at the top dose activity change, negative = inhibition, most hits filed as inhibitors; AID 504832; 310,000 tested, 5.9% active; note: potency is the fitted concentration of half-maximal effect
#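 Luciferase-expressing P. falciparum in infected erythrocytes (2% hematocrit, 0.1% parasitemia final) in RPMI 1640/0.5% Albumax were exposed to compound for 48 hours at 37 C, 5% CO2; growth read as luminescence.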
# HCV inh: blocks hepatitis C virus; Potency, µM (titrated, usually from 41.8 µM), for inactives: at the highest dose activity change, negative = inhibition, usual class: inhibitors; Huh7.5.1 HCVcc-Cre infection, luciferase reporter, 44 h; AID 651820; 340,000 tested, 3.4% active; note: potency is the fitted concentration of half-maximal effect
#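 Antiviral activity was scored by luciferase reporter output from cells infected with HCVcc-Cre (~0.5 moi) in presence of compound, 44 h infection period, cells seeded 1,000/well 4 h prior.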
# HCMV antiviral: blocks human cytomegalovirus replication | HFF cells, HCMV-luciferase reporter, 72 h; hits give low values | activity change, negative = inhibition, % at 57.5 µM | 410,000 tested, 4.5% active | AID 1259415; in the data active = activity change below about -60%; inconclusive = no clear call, values can overlap the other calls; inactive = above about -39%
#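 HFF cells seeded 16 h at 37C, treated with compounds, infected with luciferase-reporter HCMV at MOI 1 PFU/cell; luciferase read at 72 h post infection, normalized to buffer-only and Salinomycin controls.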
# MARV entry inh: blocks Marburg virus binding to or entry into cells. 300,000 tested, 1.8% active. Marburg virus pseudotyped entry inhibition, cell reporter. Potency, µM (titrated, usually from 37.8 µM), without a hit: top-dose activity change, negative = inhibition, usual class: inhibitors; calls by dose curve; tested in HEK293 cells; note: potency is the fitted concentration of half-maximal effect
# The depositor's hits bear a star; ? = inconclusive; · = not tested or not shown; + = active, no number; [ ] = remark or other dose. Unless noted, calls come from the whole dose curve; as a rule, active = well fitted inhibition curve with a large enough effect; inconclusive = small, poorly fitted or top-dose-only effect, or another doubt; inactive = no such curve, though single readings can be large or run the other way. % is set by controls: 0 for no effect and ±100 for the full control effect.
SMILES,Pf growth 96h,LASV entry inh,Pf growth 48h,HCV inh,HCMV antiviral,MARV entry inh
CCOc1cc(CNCCc2ccc(S(N)(=O)=O)cc2)ccc1OCc1ccc(Cl)cc1,?,?,9.3µM*,?,-103*,?
CCC(C(=O)Nc1ccccc1Cl)n1nc(C)c2c(C)n(-c3ccccc3)nc2c1=O (stereo not drawn),39%,2%[46.1 µM],?,?,-80*,?
c1cncc(-c2nc3cc4ccccc4cc3[nH]2)c1,204%,-24%,205%,?,171,?
O=C(c1ccc([N+](=O)[O-])cc1)N(Cc1cccs1)C1CCS(=O)(=O)C1 (stereo not drawn),?,-3%,3%,-1%,-32,11%
COc1cccc(CSc2nc(N)cc(N)n2)c1,0%,27%[46.1 µM],21%,-2%,7,-1%[46.1 µM]
COc1ccc2oc(=Nc3ccc(C(=O)O)cc3)c(C(=O)NCc3ccco3)cc2c1,?,-1%,266%,14%,-13,2%
Cc1ccc(S(=O)(=O)NCCc2nnc3ccc(SCc4ccc(F)cc4)nn23)cc1,·,?,·,·,10,·
O=C(NC(=S)NC1CCCCC1)c1ccccc1[N+](=O)[O-],-22%,·,?,-8%,19,·
COC(=O)Cc1nnn2c1[C@H](C)[C@H](c1cccc(OC)c1OC)OCC2,·,·,·,·,27,·
O=C1CCCCC1CCS(=O)(=O)NCc1ccccc1 (stereo not drawn),·,·,·,·,1,·
C=CCNC(=S)NNC(=O)c1cccnc1,22%,5%,6%,7%,5,19%[14.2 µM]
CN(C)CCNC(=S)Nc1ccc(-c2nc3ccccc3[nH]2)cc1,?,8%,-47%,-20%,116,?
COc1ccc(-c2cn3cc(Cl)ccc3n2)cc1OC,28%,7%,47%,?,124,?
O=C(CSc1ccc(Br)cc1)NCC(c1ccco1)N1CCCCC1 (stereo not drawn),?,17%,-12%,3%,-20,-7%
CCNC(=O)C1(C)CCCN(C(=O)c2nc(C)oc2C)C1 (stereo not drawn),·,·,·,·,29,·
COc1ccccc1N1CCN(C(=O)CSc2nnc3n2C(C)(C)Cc2ccccc2-3)CC1,0%,?,?,6.3µM*,-92*,?
Cc1nn(C)c2c1c(C(F)(F)F)cc(=O)n2CC(=O)N1CCCCC1,·,-4%[46.1 µM],·,·,-8,·
CCOC(=O)c1cc2c(ccn2-c2ccc(F)cc2)n1CC(=O)N1CCN(C(=O)c2ccco2)CC1,12%,9.2µM*,?,?,-21,3%
Cc1nn(-c2ccccc2)nc1C(=O)Oc1cc(C(F)(F)F)nn1-c1ccccc1,-29%,·,0.37µM*,1%,-33,·
CC1Oc2ccccc2N(CC(=O)N2CCCC2)C1=O (stereo not drawn),4.7µM*,-3%,0%,0%,-22,6%
Cc1ccc(N2C(=O)CSC23C(=O)N(CC(=O)Nc2ccccc2F)c2ccccc23)cc1C (stereo not drawn),·,-26%[46.1 µM],·,·,5,·
Cc1ccc(C(=O)OCC(=O)N2CCCCCC2)c(O)c1,250%,·,375%,2%,0,·
Cc1ccc(-n2nnnc2-c2cnn(-c3cccc(F)c3)c2C(F)(F)F)cc1,-2%,?,-13%,?,-75*,?
COCCOC(=O)Cn1nnc2sc(-c3ccccc3)cc2c1=O,·,5%[46.1 µM],·,·,-4,-14%[46.1 µM]
Cc1nonc1C1CCCN1Cc1nc(-c2ccccc2Cl)oc1C (stereo not drawn),100%,·,?,-12%,-35,·
SMILES,Pf growth 96h,LASV entry inh,Pf growth 48h,HCV inh,HCMV antiviral,MARV entry inh
COc1ccccc1C(CNC(=O)c1cccc(NS(=O)(=O)c2ccc(C)c(F)c2)c1)N1CCCC1 (stereo not drawn),12µM*,-1%,13µM*,?,-26,?
COc1cc(N/N=C(\C)c2ccc(N)cc2)nc(-c2ccccc2)n1,?,·,-6%,11µM*,41,·
Nc1c(C(=O)NCc2ccco2)c2nc3ccccc3nc2n1CCc1ccccc1,-100%,?,?,?,-69*,-37%
CCOC(=O)c1cc2c(ccn2C)n1Cc1ccc(C#N)cc1,4.1µM*,?,-4%,-18%,1,16%
Cc1ccc(CCNC(=O)c2sc3ncccc3c2-n2cccc2)cc1,·,-18%[46.1 µM],·,·,-8,·
Cc1ccc(/C=N/N(Cc2ccccc2)c2ccccc2)o1,?,·,?,?,-17,·
COc1ccc(Cn2nnnc2C(c2ccccn2)N2CCN(c3cc(Cl)ccc3C)CC2)cc1 (stereo not drawn),·,?,12µM*,?,-24,?
COc1ccc(CNC(=O)CCS(=O)(=O)c2ccc3c(c2)NC(=O)CS3)cc1,15µM*,·,18%,13%,61,·
c1ccc(CNc2ncnc3sc4c(c23)CCC4)nc1,5%,-3%,3%,-26%,-17,15%
CCCCCNCc1cccn1C,·,10%,-1%,21%,18,2%
CC(C)(C)C(=O)OCc1cc(=O)n2nc(C3CCCCC3)sc2n1,·,17%[46.1 µM],·,·,9,·
CN(C)S(=O)(=O)c1ccc(Cl)c(NC(=O)C2CCN(S(=O)(=O)c3cccs3)CC2)c1,?,·,?,?,-66*,·
COc1ccc(CN(C)C(=O)c2cccc(S(=O)(=O)N3CCCc4ccccc43)c2)c(OC)c1OC,·,·,·,11µM*,-12,·
CCNC(=O)CC1C(=O)N(c2ccc(F)cc2)C(=O)N1CCC(C)C (stereo not drawn),-20%,6%,4%,-7%,30,6%
CCc1ccc(NC(=O)C2CCN(S(=O)(=O)c3cnc[nH]3)CC2)cc1,13µM*,·,?,3%,+,·
Cc1ccccc1C(=O)c1cccn1CC(=O)NCCCN1CCCCC1,2%,-9%[46.1 µM],10%,24%,-11,-30%[46.1 µM]
CCOC(=O)C1=CC[C@@H](c2ccccc2Cl)N(S(=O)(=O)c2ccc(C)cc2)[C@H]1C(=O)OCC,?,·,13µM*,?,-19,·
CC(C)Oc1cccc(C2CC(=O)Nc3cc4c(cc32)OCO4)c1 (stereo not drawn),·,?,·,·,-16,?
O=C(CCCN1C(=O)/C(=C/c2cccs2)SC1=S)NNC(=O)c1cccnc1,15µM*,·,?,-9%,?,·
CCN1CCN(C(=S)NC(C)c2ccccc2)CC1 (stereo not drawn),3.7µM*,8%,7%,4%,?,?
Cc1ccccc1C(=O)NC1CC2CCCC(C1)N2Cc1ccccc1 (stereo not drawn),?,·,-3%,11%,82,·
CCOC(=O)C1CCCN(C(=O)c2cnn3c(C(F)F)cc(-c4ccc(C)cc4)nc23)C1 (stereo not drawn),·,?,4.7µM*,?,2,?
